PrP UTR inh – inhibition of PrP 5' UTR reporter expression; cell-based PrP 5' UTR mRNA reporter, plate reader; inhibition, % (no concentration beside the values); hit rate 0.35% among 340,000; in the data active = inhibition above about 52%; also: 0 = median of the neutral control wells
BJeLR lethal – kills HRASV12-expressing BJeLR cells; BJeLR (HRASV12) viability, CellTiter-Glo ATP luminescence, 48 h; inhibition, % (no concentration beside the values); hit rate 0.17% among 300,000; AID 1554; in the data active = inhibition above about 50%; inconclusive = no clear call, values can overlap the other calls
PriA SSB inh – K. pneumoniae PriA-SSBct interaction inhibition; inhibition, % at 33 µM; hit rate 0.6% among 430,000; AID 1272365; AlphaScreen SSBct-PriA binding, biotinylated peptide; in the data active = inhibition mostly above about 37%, no sharp cut-off; inactive = mostly below about 20%;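 also: plate controls were negative control peptide for no effect and reference peptide for full effect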
Yp Topo-I inh – blocks Yersinia pestis topoisomerase I activity | AID 504884 | Y. pestis Topo-I cleavage product accumulation, plate reader | hit rate 0.064% among 360,000 | activity, % at 10 µM; in the data active = activity above about 50%, passing the limit was not always enough; inconclusive = no clear call, values can overlap the other calls
PfHsp40 rescue – compounds rescuing yeast from Plasmodium falciparum HSP40 toxicity | S. cerevisiae expressing PfHsp40, growth rescue, ATP luminescence | growth rescue, % at 12.5 µM | hit rate 0.68% among 340,000 | AID 504582; in the data active = growth rescue above about 28%, passing the limit was not always enough; inconclusive = no clear call, values can overlap the other calls;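 also: yeast W303a lacking pdr1 and pdr3 grown in galactose medium; growth measured after three days at 30 °C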
PrPC TRFRET – reduces human prion protein on the cell surface. P04156. inhibition, % at 13.8 µM. cell surface PrPC, TR-FRET read-out. hit rate 0.43% among 370,000; in the data active = inhibition above about 24%; also: 0% = median of the test wells and 100% = reference compound wells
* hit, by the source's call; ? = inconclusive; nt = not tested or not shown; ! = not active in a repeat. Rows were chosen to be rich in hits. Some 1.7% of all compounds tested hit in one or more screens of this group.

SMILES	PrP UTR inh	BJeLR lethal	PriA SSB inh	Yp Topo-I inh	PfHsp40 rescue	PrPC TRFRET
COc1ccc(CNC(=O)Nc2ccc3c(c2)c(=O)n(C)n3Cc2cccc(C(F)(F)F)c2)cc1	nt	nt	nt	10.0	nt	22.8
NC(=O)c1cc([N+](=O)[O-])ccc1Nc1ccccc1	-8.3	nt	-1.9	5.7	48.3*	-25.9
O=C(COc1ccc(Cl)cc1)NCCOc1ccc2nnc(-c3ccccc3)n2n1	nt	nt	-9.0	nt	nt	nt
O=C(CCc1csc(NS(=O)(=O)c2ccc(F)cc2)n1)Nc1ccc(OC(F)(F)F)cc1	nt	nt	12.0	nt	nt	nt
COc1ccc(-n2c(-c3ccccc3)cc3c2CCCC3=O)cc1	-57.4	10.4	36.7	11.0	133.6*	nt
O=c1n(Cc2ccc(Cl)cc2)c2sc3c(c2c2ncnn12)CCCC3	-12.1	2.8	-5.4	57.2*	23.0	2.0
Cc1cc(OC2CCN(C(=O)C3c4ccccc4Oc4ccccc43)CC2)cc(=O)o1	nt	nt	0.0	nt	nt	nt
COC(=O)c1ccc(C(=O)NCCn2ccnc2-c2ncccn2)cc1	nt	nt	35.0	nt	nt	nt
COc1cccc(-c2sc3ccc(OC)cc3c2-c2ccc(O)cc2)c1	-2.8	nt	6.9	7.6	103.1*	5.6
COCCCNC(=S)NC1CC2CCC(C1)N2Cc1ccccc1 (stereo not drawn)	-7.0	-3.5	-19.3	2.4	34.8*	-10.9
O=C(CSc1ncc(-c2ccccc2)[nH]1)N1CCCc2ccccc21	nt	nt	39.0*	nt	nt	nt
COc1ccc(OCCn2cnc(Cl)c2Cl)cc1	-30.9	-10.2	27.0	3.5	-1.3	1.6
CCN(Cc1ccccc1)S(=O)(=O)c1ccc(C(=O)N(CCCN(C)C)c2nc3cc4c(cc3s2)OCO4)cc1	-0.3	2.7	34.7	-0.7	-0.2	-18.2
COC(=O)C1=C(C)OC(N)=C(C#N)C1c1c(C)nn(C)c1C (stereo not drawn)	-36.1	-1.9	-14.1	0.1	68.4*	5.9
CCCc1cc(Nc2ccc(NC(C)=O)cc2)n2ncc(-c3ccccc3)c2n1	nt	nt	14.0	nt	nt	nt
Cc1ccc(C)c(OCC(=O)Nc2cccc(S(=O)(=O)NC3=NCCCCC3)c2)c1	-5.1	1.5	49.2*	25.5	0.1	14.2
CCCCCn1c(NS(=O)(=O)c2ccccc2)c(S(=O)(=O)c2ccc(C)cc2)c2nc3ccccc3nc21	nt	nt	75.7*	nt	nt	nt
Cc1ccc(C(C)(C)C)cc1S(=O)(=O)Nc1nc2ccccc2nc1Cl	-16.2	9.1	-7.3	5.5	5.9	26.8*
Cn1nc(-c2ccc(F)cc2)cc1C(=O)Nc1ccc(N2CCCS2(=O)=O)cc1	nt	nt	-9.0	nt	nt	nt
COc1cc2c(cc1/C=C/[N+](=O)[O-])OCO2	-29.3	37.3	-10.6	-0.1	241.9*	-2.1
Cc1c(CNC(=O)c2ccsc2)sc2nc(-c3ccc(F)cc3)cn12	nt	nt	-9.0	nt	nt	nt
CCN(C(=O)c1cnc2scc(C)n2c1=O)c1ccccc1C	-0.9	-5.1	-3.3	-0.6	40.0*	1.3
CCOC(=O)NNc1ccc2nonc2c1[N+](=O)[O-]	-20.8	-3.4	20.0	nt	123.9*	nt
CNc1nc(-c2ccccn2)cs1	nt	nt	118.5*	nt	nt	nt
Cc1nsc(C(=O)N2CCN(C(=O)[C@@H]3CCCO3)CC2)n1	nt	nt	-20.0	nt	nt	nt
SMILES	PrP UTR inh	BJeLR lethal	PriA SSB inh	Yp Topo-I inh	PfHsp40 rescue	PrPC TRFRET
c1coc(Cn2c(SCc3nc4ccccc4[nH]3)nnc2-c2cnccn2)c1	-8.3	-1.4	6.2	8.3	-0.6	4.5
CN1NC(C(=O)Nc2nc(-c3ccccn3)cs2)=CCC1=O	nt	nt	123.5*	nt	nt	nt
CCOC(=O)N1CCN(S(=O)(=O)c2ccc(C(=O)Nc3ccccc3-c3nc4ccccc4o3)cc2)CC1	nt	nt	-10.0	nt	nt	nt
COc1ccc(SCCC(=O)Nc2ccc(F)cc2)cc1	nt	nt	4.0	nt	nt	nt
COC(=O)CS[C@@H](C)C(=O)Nc1nnc(-c2ccccc2Cl)s1	nt	nt	-16.0	nt	nt	nt
Cc1cccc2sc(N(CCCN(C)C)C(=O)c3nc4ccccc4s3)nc12	-22.4	15.2	51.0*	0.9	0.4	-0.5
COCCN(Cc1ccoc1)C(=O)Nc1cccs1	nt	nt	-13.0	nt	nt	nt
c1ccc(-c2nc(N3CCCC3)c3ccccc3n2)nc1	nt	nt	54.2	nt	nt	nt
Cc1c2cc(O)c(=O)cc-2oc2cc(O)c(O)cc12	1.2	19.1	53.1	-16.6	-0.1	59.7*
Cc1cc(NS(=O)(=O)c2ccc(CC(C)C)cc2)no1	-7.0	1.1	-7.7	8.4	39.9*	-3.2
NC(=O)CCN(C(=O)c1cccc(S(=O)(=O)N2CCc3ccccc32)c1)c1ccccc1	-14.2	nt	-5.5	23.7	46.6*	-0.7
O=C(CSc1ncnc2ccccc12)Nc1cc(S(=O)(=O)N2CCCCC2)ccc1Cl	-21.2	12.9	-2.4	15.7	0.5	19.9
O=C(NC1CCS(=O)(=O)C1)c1ccc(-n2cncn2)nn1 (stereo not drawn)	nt	nt	3.0	nt	nt	nt
CSC1=NC(C(Cl)(Cl)Cl)N=C(c2ccc(C)cc2)N1 (stereo not drawn)	4.4	56.0*	-0.8	4.2	0.4	10.0
COc1ccc(CCC(=O)NCCn2ccnc2-c2ncccn2)cc1	nt	nt	96.0*	nt	nt	nt
O=C(COc1ccc(Br)cc1)N(c1ccccc1)[C@@H]1C=CS(=O)(=O)C1	nt	nt	-12.0	nt	nt	nt
O=C(NN=C1CCCCc2ccccc21)c1ccccn1	nt	nt	2.7	nt	nt	nt
COc1ccccc1NC(=O)CSc1nnc(-c2ccccn2)n1Cc1ccco1	-16.8	-7.0	62.6*	5.0	0.2	5.3
CC12CCC(C(=O)N3CCOCC3)(C(Br)C1=O)C2(C)C (stereo not drawn)	nt	nt	6.0	nt	nt	nt
O=C1/C(=C/c2ccncc2)CC/C1=C\c1ccncc1	nt	nt	14.0	nt	nt	nt
O=[N+]([O-])c1nn(-c2cccc(Cl)c2)n(O)c1=NC1CCCCC1	nt	nt	90.3*	nt	nt	nt
COC(=O)C1=C(c2ccc(-c3ccccc3)c(F)c2)C[C@@H]2CC[C@H]1N2C(=O)N1CCCC1	-11.8	nt	10.6	36.6	28.6*	7.9
CCOc1ccc(S(=O)(=O)N2CCN(C(=O)c3cc([N+](=O)[O-])ccc3N3CCOCC3)CC2)cc1	-7.7	nt	2.7	12.3	0.3	0.0
COc1ccc(C=NNc2cc(C)nc3ccc(OC)cc23)c(OC)c1	nt	nt	40.9*	nt	nt	nt
Cc1cccc(-c2nnc3n2N=C(c2ccccc2)CS3)c1	-5.0	-2.1	5.0	24.5	-0.1	10.2
SMILES	PrP UTR inh	BJeLR lethal	PriA SSB inh	Yp Topo-I inh	PfHsp40 rescue	PrPC TRFRET
O=C(Cn1ccc2ccccc21)Nc1cc(N2CCN(Cc3ccccc3)CC2)ncn1	nt	nt	44.0*	nt	nt	nt
COc1ccccc1OC(=O)c1cc2ccccc2oc1=O	-17.4	9.3	0.4	11.7	7.4	5.9
O=C(NC[C@@](O)(c1ccccc1)C1CC1)c1ccccc1C(F)(F)F	nt	nt	-22.0	nt	nt	nt
Cc1ccc(S(=O)(=O)Nc2cccc(C(=O)Nc3nnc(-c4ccco4)o3)c2)cc1	nt	nt	0.0	nt	nt	nt
O=C(Nc1nc(-c2ccccn2)cs1)c1ccc2ncsc2c1	nt	nt	19.0	nt	nt	nt
Cc1ccc(NC(=S)NC(=O)C2CCCC2)c(Br)c1	-67.0	nt	3.9	16.8	118.8*	-2.5
CCOC(=O)c1ccc(Nc2[nH]c(=O)c3ccccc3c2C(=O)c2ccncc2)cc1	nt	nt	24.0	nt	nt	nt
Cc1nc(N2CCN(Cc3ccc(Cl)cc3)CC2)c2oc3ccccc3c2n1	0.3	2.1	0.4	-3.0	1.0	-1.4
Cc1ccc(C(C)(C)C)cc1S(=O)(=O)Nc1ncnc2sccc12	-14.0	nt	-6.4	5.4	250.9*	0.9

Source: PubChem (several laboratories)
